This passage reports outcome and AC50 results from PubChem BioAssay (EPA / NIEHS).

Active and inactive are the calls of the source. How the source made its calls: active means hit-call score of the fitted dose curve at least 0.9, where 1 is the maximum; inactive means score below 0.9.

Common to all, as to details: mRNA level, 48 h; actives raise or lower the signal
Read-out in test [1]: Insulin Like Growth Factor 1 (IGF1), IGF1 (gene 3479)
Briefly: LTEA_HepaRG_IGF1: Life Technologies and Expression Analysis (LTEA) Assay for Insulin Like Growth Factor 1 (IGF1) using HepaRG (AID 2283506). A digest of the protocol: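 Differentiated human HepaRG cells were dosed for 48 h in serum-free induction medium with 0.5% DMSO, eight half-log concentrations up to 100 uM, in duplicate. IGF1 mRNA was quantified by qRT-PCR normalized to ACTB, GAPDH, POLR2A; bidirectional fitting versus DMSO.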

Read-out in test [2]: Intercellular Adhesion Molecule 1 (ICAM1), ICAM1 (gene 3383)
Put plainly: LTEA_HepaRG_ICAM1: Life Technologies and Expression Analysis (LTEA) Assay for Intercellular Adhesion Molecule 1 (ICAM1) using HepaRG (AID 2283507). A digest of the protocol:
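Using the human liver line HepaRG, compounds are tested in duplicate over 48 h at concentrations up to 100 uM. Expression is determined by TaqMan qRT-PCR, normalized to endogenous controls, and analysed relative to 0.5% DMSO vehicle.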

Read-out in test [3]: Insulin-like growth factor-binding protein 1 (IGFBP1), IGFBP1 (gene 3484)
Briefly: LTEA_HepaRG_IGFBP1: Life Technologies and Expression Analysis (LTEA) Assay for Insulin-like growth factor-binding protein 1 (IGFBP1) using HepaRG (AID 2283508). A digest of the protocol:
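HepaRG, 48 h, 8 conc. (max 100 uM, half-log), duplicates, 0.5% DMSO. Readout: TaqMan qRT-PCR, ACTB/GAPDH/POLR2A normalisation. Fit: bidirectional vs DMSO.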

Read-out in test [4]: Interleukin 6 (IL6), IL6 (gene 3569)
Briefly: LTEA_HepaRG_IL6: Life Technologies and Expression Analysis (LTEA) Assay for Interleukin 6 (IL6) using HepaRG (AID 2283509). A digest of the protocol: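 Differentiated human HepaRG cells, plated 48 h then switched to serum-free induction medium, were exposed in duplicate for 48 h to eight half-log concentrations up to 100 uM in 0.5% DMSO. IL6 mRNA measured by qRT-PCR, normalized to ACTB/GAPDH/POLR2A.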

Read-out in test [5]: Interleukin 6 Receptor (IL6R), IL6R (gene 3570)
Put plainly: LTEA_HepaRG_IL6R: Life Technologies and Expression Analysis (LTEA) Assay for Interleukin 6 Receptor (IL6R) using HepaRG (AID 2283510). A digest of the protocol: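 Differentiated human HepaRG cells, plated 48 h then switched to serum-free induction medium, were dosed in duplicate for 48 h at eight half-log concentrations up to 100 uM in 0.5% DMSO. IL6R mRNA quantified by qRT-PCR, normalized to ACTB/GAPDH/POLR2A; bidirectional fit versus DMSO.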

Read-out in test [6]: Potassium channel subfamily K member 1 (KCNK1), KCNK1 (gene 3775)
Briefly: LTEA_HepaRG_KCNK1: Life Technologies and Expression Analysis (LTEA) Assay for Potassium channel subfamily K member 1 (KCNK1) using HepaRG (AID 2283511). A digest of the protocol: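 Differentiated human HepaRG cells in serum-free induction medium were exposed in duplicate for 48 h to 8 half-log concentrations up to 100 uM in 0.5% DMSO. KCNK1 mRNA was measured by TaqMan qRT-PCR, normalized to ACTB, GAPDH and POLR2A, and fitted bidirectionally versus DMSO.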

Read-out in test [7]: Keratin 19 (KRT19), KRT19 (gene 3880)
Briefly: LTEA_HepaRG_KRT19: Life Technologies and Expression Analysis (LTEA) Assay for Keratin 19 (KRT19) using HepaRG (AID 2283512). A digest of the protocol:
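Readout is qRT-PCR of KRT19 mRNA, normalized to ACTB, GAPDH and POLR2A, from HepaRG cells treated 48 h with eight-point half-log dilutions topping at 100 uM. Activity in either direction is scored relative to 0.5% DMSO vehicle.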

Read-out in test [8]: JUN Transcription Factor, JUN (gene 3725)
Briefly: LTEA_HepaRG_JUN: Life Technologies and Expression Analysis (LTEA) Assay for JUN Transcription Factor using HepaRG (AID 2283513). A digest of the protocol:
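Differentiated HepaRG cells were exposed to chemicals for 48 h in serum-free induction medium, 8 concentrations from 100 uM in half-log steps, 0.5% DMSO vehicle, in duplicate. JUN mRNA was quantified by TaqMan qRT-PCR, normalized to ACTB, GAPDH, POLR2A.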

Read-out in test [9]: Lipase C (LIPC), LIPC (gene 3990)
Briefly: LTEA_HepaRG_LIPC: Life Technologies and Expression Analysis (LTEA) Assay for Lipase C (LIPC) using HepaRG (AID 2283514). In outline: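 Differentiated human HepaRG cells in serum-free induction medium were exposed in duplicate for 48 h to eight concentrations (top 100 uM, half-log steps, 0.5% DMSO). LIPC mRNA was quantified by TaqMan qRT-PCR, normalized to ACTB, GAPDH and POLR2A, with bidirectional fitting versus DMSO.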

Read-out in test [10]: Lipoprotein lipase (LPL), LPL (gene 4023)
Briefly: LTEA_HepaRG_LPL: Life Technologies and Expression Analysis (LTEA) Assay for Lipoprotein lipase (LPL) using HepaRG (AID 2283515). In outline: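 Differentiated human HepaRG cells in serum-free induction medium were exposed in duplicate for 48 h to eight half-log concentrations (top 100 uM) in 0.5% DMSO. LPL mRNA was quantified by TaqMan qRT-PCR, normalized to ACTB, GAPDH and POLR2A.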

Read-out in test [11]: MicroRNA 122 (MIR122), gene 406906
Put plainly: LTEA_HepaRG_MIR122: Life Technologies and Expression Analysis (LTEA) Assay for MicroRNA 122 (MIR122) using HepaRG (AID 2283516). Further: the transcript read is the microRNA miR-122. In outline:
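Differentiated human HepaRG cells were exposed 48 h in serum-free induction medium to eight half-log concentrations (top 100 uM, 0.5% DMSO). Transcript level was measured by TaqMan qRT-PCR, normalized to ACTB, GAPDH and POLR2A, and fitted bidirectionally versus DMSO.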

Read-out in test [12]: matrix metalloproteinase-10 (MMP10), MMP10 (gene 4319)
Put plainly: LTEA_HepaRG_MMP10: Life Technologies and Expression Analysis (LTEA) Assay for matrix metalloproteinase-10 (MMP10) using HepaRG (AID 2283517). In outline:
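HepaRG, collagen I, ~100,000 cells/well; serum-free induction medium; 48 h exposure, duplicate, 8-pt half-log to 100 uM, 0.5% DMSO. Readout: TaqMan qRT-PCR, normalized to ACTB/GAPDH/POLR2A; bidirectional fit vs DMSO.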

Read-out in another test: MYC, MYC (gene 4609)
Put plainly: LTEA_HepaRG_MYC: Life Technologies and Expression Analysis (LTEA) Assay for MYC using HepaRG (AID 2283518). A digest of the protocol: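 Expression changes were scored by TaqMan qRT-PCR with ACTB, GAPDH and POLR2A normalization. Cultures in serum-free induction medium received duplicate 8-point concentration series, highest 100 uM, for 48 h; DMSO (0.5%) served as baseline.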

Read-out in test [13]: Paternally Expressed 10 (PEG10), PEG10 (gene 23089)
Briefly: LTEA_HepaRG_PEG10: Life Technologies and Expression Analysis (LTEA) Assay for Paternally Expressed 10 (PEG10) using HepaRG (AID 2283520). A digest of the protocol:
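Differentiated HepaRG cells, plated 48 h then switched to serum-free induction medium, were exposed in duplicate for 48 h to eight half-log concentrations topping at 100 uM in 0.5% DMSO. PEG10 mRNA was quantified by TaqMan qRT-PCR, normalised to ACTB, GAPDH and POLR2A.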

Read-out in test [14]: Protein phosphatase 2A (PPP2R4), PTPA (gene 5524)
Briefly: LTEA_HepaRG_PPP2R4: Life Technologies and Expression Analysis (LTEA) Assay for Protein phosphatase 2A (PPP2R4) using HepaRG (AID 2283522). In outline:
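Differentiated HepaRG cells in serum-free induction medium were exposed in duplicate for 48 h to eight concentrations, top 100 uM with half-log dilutions, in 0.5% DMSO. PPP2R4 mRNA was quantified by TaqMan qRT-PCR, normalized to ACTB, GAPDH and POLR2A.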

Read-out in test [15]: Phosphatase and tensin (PTEN), PTEN (gene 5728)
Briefly: LTEA_HepaRG_PTEN: Life Technologies and Expression Analysis (LTEA) Assay for Phosphatase and tensin (PTEN) using HepaRG (AID 2283523). In outline: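 Differentiated human HepaRG cells, plated 48 h then switched to serum-free induction medium, were exposed in duplicate for 48 h to eight half-log concentrations up to 100 uM in 0.5% DMSO. PTEN mRNA measured by TaqMan qRT-PCR, normalized to ACTB/GAPDH/POLR2A, bidirectional fit versus DMSO.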

Read-out in test [16]: solute carrier (SLC22A1), SLC22A1 (gene 6580)
Briefly: LTEA_HepaRG_SLC22A1: Life Technologies and Expression Analysis (LTEA) Assay for solute carrier (SLC22A1) using HepaRG (AID 2283524). A digest of the protocol:
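Human HepaRG cells were plated 48 h, switched to serum-free induction medium, then exposed in duplicate for 48 h to 8-point half-log series from 100 uM in 0.5% DMSO. SLC22A1 mRNA measured by qRT-PCR, normalized to ACTB/GAPDH/POLR2A, fitted bidirectionally versus DMSO.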

Read-out in test [17]: Pyruvate Dehydrogenase Kinase 4 (PDK4), PDK4 (gene 5166)
Put plainly: LTEA_HepaRG_PDK4: Life Technologies and Expression Analysis (LTEA) Assay for Pyruvate Dehydrogenase Kinase 4 (PDK4) using HepaRG (AID 2283525). A digest of the protocol: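 Differentiated human HepaRG cells, pre-cultured 48 h, were exposed in duplicate for 48 h in serum-free induction medium to eight half-log concentrations up to 100 uM in 0.5% DMSO. PDK4 mRNA was quantified by qRT-PCR, normalized to ACTB, GAPDH and POLR2A, bidirectional fitting versus DMSO.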

Read-out in test [18]: matrix metalloproteinase-3 (MMP3), MMP3 (gene 4314)
Briefly: LTEA_HepaRG_MMP3: Life Technologies and Expression Analysis (LTEA) Assay for matrix metalloproteinase-3 (MMP3) using HepaRG (AID 2283519). A digest of the protocol: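 Differentiated human HepaRG cells, plated 48 h on collagen I, were exposed in duplicate for 48 h in serum-free induction medium to eight half-log concentrations up to 100 uM in 0.5% DMSO. MMP3 mRNA was quantified by TaqMan qRT-PCR, normalised to ACTB, GAPDH and POLR2A.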

Read-out in test [19]: Nuclear factor NF-kappa-B p105 subunit (Homo sapiens) (UniProt P19838)
Briefly: LTEA_HepaRG_NFKB1: Life Technologies and Expression Analysis (LTEA) Assay for Nuclear Factor Kappa B Subunit 1 (NFKB1) using HepaRG (AID 2283521).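 Further: TaqMan qRT-PCR transcript normalised to ACTB GAPDH and POLR2A housekeeping genes.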 A digest of the protocol: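 HepaRG, 48 h exposure; 8-pt half-log series from 100 uM in 0.5% DMSO; duplicates. Readout: NFKB1 mRNA by qRT-PCR (Fluidigm arrays), housekeeping-normalized. Gain/loss fit vs DMSO baseline.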

Nuclear factor NF-kappa-B p105 subunit (Homo sapiens), sequence (P19838 whole entry, looked up): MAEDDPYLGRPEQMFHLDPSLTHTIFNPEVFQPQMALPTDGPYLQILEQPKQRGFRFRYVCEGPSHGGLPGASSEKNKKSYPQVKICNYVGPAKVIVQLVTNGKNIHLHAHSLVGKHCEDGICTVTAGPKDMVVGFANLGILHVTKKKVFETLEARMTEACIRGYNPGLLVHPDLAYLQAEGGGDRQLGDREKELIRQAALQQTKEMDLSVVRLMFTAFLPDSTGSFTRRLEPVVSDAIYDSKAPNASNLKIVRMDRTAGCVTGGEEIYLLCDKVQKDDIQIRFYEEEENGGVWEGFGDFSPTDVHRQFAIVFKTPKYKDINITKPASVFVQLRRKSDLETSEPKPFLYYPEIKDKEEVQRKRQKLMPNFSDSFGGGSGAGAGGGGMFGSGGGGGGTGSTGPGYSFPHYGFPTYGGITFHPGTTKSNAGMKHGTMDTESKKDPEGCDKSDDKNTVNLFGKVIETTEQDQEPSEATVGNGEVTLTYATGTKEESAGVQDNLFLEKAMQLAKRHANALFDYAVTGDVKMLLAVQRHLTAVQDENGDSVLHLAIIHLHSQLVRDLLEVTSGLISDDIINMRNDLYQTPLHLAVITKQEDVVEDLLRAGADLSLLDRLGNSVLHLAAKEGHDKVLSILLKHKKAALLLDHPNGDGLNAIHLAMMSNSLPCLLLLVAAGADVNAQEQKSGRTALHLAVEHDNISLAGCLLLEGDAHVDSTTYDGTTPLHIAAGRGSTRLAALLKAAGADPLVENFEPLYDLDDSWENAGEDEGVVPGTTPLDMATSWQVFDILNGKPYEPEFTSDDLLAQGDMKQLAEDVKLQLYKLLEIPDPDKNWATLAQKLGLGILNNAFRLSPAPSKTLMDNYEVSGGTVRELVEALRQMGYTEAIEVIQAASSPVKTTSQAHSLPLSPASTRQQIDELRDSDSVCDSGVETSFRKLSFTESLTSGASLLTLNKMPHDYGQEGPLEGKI

For `COCCOC[C@H](CC1(C(=O)NC2CCC(C(=O)O)CC2)CCCC1)C(=O)Oc1ccc2c(c1)CCC2` (stereo not given in full), the result in [1], in test [2], in [3], in [4], in test [5] and in test [6] was inactive. Moreover, the compound was classed as inactive in [7], in [8], in [9], in test [10], in test [11] and in [12]. Further, the outcome with MYC, MYC (gene 4609) is “inactive”; in [13] it was “inactive”; in test [14] it was “inactive”; in [15], “inactive”; in [16] it was “inactive”; in test [17], “inactive”.

Consider `O=C(N[C@@H](Cc1ccccc1)[C@@H](O)C(=O)N1C[C@@H](O)[C@@H](O)C1)c1cc2cc(Cl)ccc2[nH]1`, for which the compound was classed as inactive in test [1], in [2], in test [4], in test [5], in test [7] and in test [8]. Besides, the outcome in [9] is “inactive”; in test [11] it was “inactive”; in test [12], “inactive”; in the test with MYC, MYC (gene 4609), “inactive”; in [18], “inactive”; in [19] it was “inactive”. The result in [14], in test [15], in [16] and in [17] was inactive. In addition, the AC50 was 63.4 µM (active) in [3], 20.1 µM (active) in [10] and 50 µM (active) in test [13].

As for `CNC(=O)[C@H]1O[C@@H](n2cnc3c(NCc4cc(Cl)ccc4OCc4cc(C)no4)ncnc32)[C@H](O)[C@@H]1N`, the compound was called inactive in test [1], in test [2], in test [3], in [4], in test [5] and in [7]. In addition, the outcome in test [8] is “inactive”; in [9] it was “inactive”; in [10] it was “inactive”; in test [11], “inactive”; in test [12], “inactive”; in the test with MYC, MYC (gene 4609), “inactive”. Also, the result in test [18], in test [13], in [19], in test [14], in [15] and in [16] was inactive. Further, the compound was classed as inactive in [17].

Turning to `COc1ccc(C)cc1N`, the call in test [1], in test [2], in test [3], in [4], in [5] and in test [7] was inactive. The outcome in [8] is “inactive”; in test [9] it was “inactive”; in test [10] it was “inactive”; in [11], “inactive”; in test [12], “inactive”; with MYC, MYC (gene 4609), “inactive”. Also, the outcome in test [18], in test [13], in test [19], in [14], in [15] and in test [16] was inactive. Further, the compound was called inactive in test [17].

For orientation: AC50 means the concentration at which the activity in the assay is half-maximal.
